# Assay results as given in PubChem BioAssay AID463173 (ICCB-Longwood Screening Facility, Harvard Medical School, 2010).
# Out of some 52,000 compounds screened, about 4,300 (8.3%) were called active. The sample holds actives, similar compounds and a random draw of the others, so the mix is not that of the screen. Values without a mark were called inactive. Cut-off read from the data, not from the text of the source: active = survival mostly below about 52% (no sharp cut-off); inactive = mostly above about 56%.
# System: DeltatarO mutant
# Assay: growth inhibition of S. aureus wild type versus tarO mutant, primary screen, teichoic acid synthesis inhibitors, RN4220, OD600 (AID 463173)
# Conditions: OD600, 18 h, hits give low values, screened at 18.75 µg/mL (by protocol)
row,Compound,survival
1,COc1ccc(-n2nc(C(=O)Nc3ccccn3)c3c4ccccc4n(C)c3c2=O)cc1,72%
2,Cc1ccc2oc(-c3ccc(C)c(NC(=O)C(C)(C)Oc4ccc(Cl)cc4)c3)nc2c1,13% (active)
3,COc1ccc(C2C(C(=O)Nc3ccccc3)=C(C)Nc3nc(SCC(=O)c4ccc(C)cc4)nn32)cc1 (stereo not drawn),71%
4,CC(=O)Nc1ccc(-n2c(CCC(=O)O)ccc2-c2ccc(Br)cc2)cc1,45% (active)
5,CCOC(=O)c1[nH]c2ccccc2c1NC(=O)c1cc(OCC)c(OCC)c(OCC)c1,97%
6,COc1ccccc1C(=O)N(Cc1ccco1)Cc1ccccc1F,60%
7,COc1ccc(S(=O)(=O)N(CC(=O)Nc2cc(C)cc(C)c2)c2ccc(Cl)cc2)cc1,77%
8,COC(=O)c1ccccc1NC(=O)CCC(=O)N1CC(C)Sc2ccccc21 (stereo not drawn),42% (active)
9,COc1ccccc1CNc1ncnc2c1c(-c1ccccc1)cn2-c1ccc(Br)cc1,80%
10,Cc1ccc(-c2nc(NC(=O)CSc3cc(C)c4ccccc4n3)ns2)cc1,65%
11,CC1=C(C(=O)NCc2cccc(F)c2)C2(CCCCCC2)OC1=O,55%
12,CC(C)=NOC1=NS(=O)(=O)c2ccccc21,92%
13,O=C(Nc1cc(Cl)cc(Cl)c1)c1ccc(F)c(S(=O)(=O)N2CCN(c3ccccc3F)CC2)c1,84%
14,COc1ccc(C)cc1N(C)C(=O)CCc1nc(-c2ccccc2F)no1,45%
15,CN(C)S(=O)(=O)Nc1ccc(-c2cn3ccsc3n2)cc1,55%
16,CCOC(=O)c1ccc(NC(=O)C2CC(=O)N3CCCN=C3S2)cc1 (stereo not drawn),94%
17,Cc1cc(S(=O)(=O)Nc2cc3c(cc2N2CCOCC2)n(C)c(=O)c(=O)n3C)ccc1F,72%
18,CC(C)c1ccc(CN(Cc2ccco2)c2cnc(S(C)(=O)=O)nc2C(=O)Nc2ccc(F)cc2)cc1,49%
19,COC(=O)c1cc(NS(=O)(=O)c2ccc3c(c2)OCCO3)ccc1Cl,65%
20,CC1CCN(c2ncnc3c2nnn3C)CC1,92%
21,COc1ccc(Nc2nc3ccccc3nc2NS(=O)(=O)c2ccc(C)cc2)c(OC)c1,63%
22,CCn1c(SCC(=O)NC2CCCC2)nnc1-c1ccccc1,75%

row,Compound,survival
1,Cc1cc(C)c(NC(=O)c2cc(CN3CCOCC3)on2)c(C)c1,70%
2,Cc1ccc(NS(=O)(=O)c2ccc3c(c2)[C@H]2C=CC[C@H]2[C@@H](c2ccc(F)cc2)N3)cc1C,58%
3,Cc1ccc(NC(=O)COCc2cc(-c3cccs3)on2)cc1Cl,57%
4,CCC(C)NC(=O)c1cn(CC)c2ccc(S(=O)(=O)N3CCc4ccccc4C3)cc2c1=O (stereo not drawn),35% (active)
5,O=C(c1cc(-c2ccccc2)on1)N1CCCCC1,95%
6,CCCN(CCC)CCCNC(=O)c1cn(CC)c2ccc(S(=O)(=O)N(C)C3CCCCC3)cc2c1=O,94%
7,O=C(Nc1sc2c(c1C(=O)Nc1cccc(Cl)c1)CCCC2)c1cccs1,159%
8,CC(=O)Nc1ccc(C(=O)NCCN2CCOCC2)cc1,96%
9,COc1cc(Cl)c(C)cc1NC(=O)CCc1c(C)nc2c3cccnc3nn2c1C,87%
10,COc1cccc(C(=O)N2CCN(CCc3ccncc3)CC2)c1,87%
11,Cc1ccc(S(=O)(=O)N2CCCc3cc(NS(=O)(=O)c4ccc(C)c(C)c4)ccc32)cc1,67%
12,CCOc1cc(C(=O)Nc2cccc3cccnc23)cc(OCC)c1OCC,10% (active)
13,Cc1ccc(NC(=O)CCS(=O)(=O)c2cccc3nsnc23)c(C)c1,61%
14,CCOc1ccc(S(=O)(=O)N(CC(=O)Nc2ccc(OC)c(Cl)c2)c2ccccc2)cc1,75%
15,CCCCNC(=O)c1c(C)oc2ncn(CC(C)C)c(=O)c12,6% (active)
16,CCc1ccccc1N1CC(c2nc3ccccc3n2CCCOc2ccc(Cl)cc2)CC1=O (stereo not drawn),41% (active)
17,COc1cccc(CNC(=O)Nc2ccc3c(c2)N(C)C(=O)c2ccccc2S3)c1,42% (active)
18,COc1ccc(C(=O)O)cc1Nc1nc2ccc(C)cc2n2cnnc12,117%
19,CCN1CCOC(=O)C1CC(=O)Nc1cc(Cl)ccc1OC (stereo not drawn),50%
20,S=c1[nH]nc(CCCOc2ccc(Cl)cc2Cl)o1,54%
21,Cc1ccccc1OCC(O)Cn1c(=N)n(CCN2CCCCC2)c2ccccc21 (stereo not drawn),71%
22,COc1ccc(CCn2c3c(c(=O)[nH]c2=O)C(NC(=O)c2ccccc2OC)(C(F)(F)F)C(=O)N3)cc1OC (stereo not drawn),81%

row,Compound,survival
1,O=C(Nc1c(C(=O)N2CCN(c3ccc(F)cc3)CC2)oc2ccccc12)c1c(F)cccc1F,95%
2,CCN(c1ccccc1)S(=O)(=O)c1ccc(Cl)cc1,92%
3,COc1ccc(CNC(=O)Nc2ccc3c(c2)N(C)C(=O)c2ccccc2S3)cc1,112%
4,CCc1ccc(NC(=O)CN(c2ccc(C)cc2)S(=O)(=O)c2c(C)nn(C)c2C)cc1,56%
5,COc1ccccc1CNC(=O)c1ccc2c(c1)N(Cc1cccc(C)c1)C(=O)c1ccccc1S2(=O)=O,87%
6,COc1ccc(CNS(=O)(=O)c2ccc3c(c2)C(C)(C)C(=O)N3C)cc1OC,76%
7,Cc1ccc(Nc2nc(C)cs2)cc1,82%
8,Cc1cccc(/C=N/NC(=O)c2ccccn2)c1O,5% (active)
9,COc1ccc(CN2CCN(c3ncnc4sc5c(c34)CCCC5)CC2)cc1F,33% (active)
10,CCOC(=O)c1ccc(N2C(=O)c3n[nH]c(-c4ccco4)c3C2c2ccc(F)cc2)cc1 (stereo not drawn),22% (active)
11,O=C(Nc1ccc2nc(-c3ccccc3)[nH]c2c1)c1ccco1,1% (active)
12,O=C(COc1ccc(F)cc1)NCc1ccc2c(c1)CCN2C(=O)c1ccccc1,81%
13,Cc1ccc(C=N/C(=N\NC(=O)c2ccccc2)c2ccccc2)o1,94%
14,CCOC(=O)c1ccc(NC(=O)CCn2c(=O)c3cccn3c3ccccc32)cc1,91%
15,CCOC(=O)c1ccc(N2C(=O)c3n[nH]c(-c4cccs4)c3C2c2ccc(C(C)C)cc2)cc1 (stereo not drawn),104%
16,CCc1ccc(S(=O)(=O)c2nnn3c2nc(NCCNC(C)=O)c2cc(Cl)ccc23)cc1,74%
17,Cc1ccc(Nc2ncc(C(=O)Nc3ccc(F)cc3F)c3ccccc23)cc1Cl,37% (active)
18,Cc1cc(C)c(S(=O)(=O)NCc2csc(-c3ccccc3)n2)c(C)c1,34% (active)
19,CCN(c1ccccc1C)S(=O)(=O)c1ccc(N2CCCCS2(=O)=O)cc1,125%
20,Cn1c(=O)n(C)c2cc(NS(=O)(=O)c3ccc(C(C)(C)C)cc3)c(NCc3ccccc3)cc21,43% (active)
21,O=C(Nc1nnc(S(=O)(=O)N2CCOCC2)s1)c1ccccc1F,86%
22,Cc1cccc(-c2nnn3c2nc(NCc2ccccc2)c2ccccc23)c1,97%

row,Compound,survival
1,O=S(=O)(NCc1nc2cccnc2n1Cc1ccccc1Cl)c1ccc(F)c(Cl)c1,87%
2,CCOc1ccccc1NC(=O)Cn1cc(C(=O)c2ccc(Cl)cc2)c(=O)c2ccc(C)nc21,87%
3,Cc1ccc(CN(Cc2ccco2)C(=O)COc2cccc(C)c2C)o1,66%
4,CCOc1ccc(N2CC(NC(=O)c3ccc(S(=O)(=O)N4CCOCC4)cc3)CC2=O)cc1 (stereo not drawn),47% (active)
5,Cn1cc(S(=O)(=O)c2cccc(Cl)c2)c(=O)c2cc(F)c(N3CCN(c4ccc(F)cc4)CC3)cc21,70%
6,Cc1ccc(-c2onc(C)c2C)cc1S(=O)(=O)NCc1ccco1,87%
7,Cc1cccc(N2CCN(S(=O)(=O)c3cn(C)c(C)n3)CC2)c1C,0% (active)
8,CN1C(=O)c2ccccc2Sc2ccc(NC(=O)NCc3cccc(Cl)c3)cc21,78%
9,Cc1sc2c(c1C)c(=O)n(Cc1ccccc1)c(=O)n2Cc1ccc(F)cc1,109%
10,CCOc1ccccc1CNC(=O)c1ccc2c(c1)nc1n2CCCCC1,87%
11,CCOC(=O)c1c(C)[nH]c(C)c1S(=O)(=O)N(C)CC(=O)Nc1ccc(C)cc1Br,72%
12,COc1ccc(C2CC(=O)Nc3c2c(C)nn3-c2nncc(-c3ccc(C)cc3)n2)c(OC)c1OC (stereo not drawn),83%
13,NC(=O)CN1CCN(Cc2ccc3c(c2)OCO3)CC1,76%
14,Cc1cccc(C)c1OCC(=O)NCC1(N(C)C)CCCCC1,86%
15,CCN1C(=O)C(O)(c2c(C)[nH]c3ccccc23)c2ccccc21 (stereo not drawn),54%
16,Cn1c(-c2ccc3c(c2)OCO3)cnc1NCc1cc(Cl)ccc1O,70%
17,Cc1ccc(NC(=O)Cn2c(=O)n(-c3ccc(C)cc3)c(=O)c3c2cnn3C)cc1,63%
18,COc1ccccc1CNC(=O)Cn1nc(C)n2cccc2c1=O,94%
19,COc1ccc(-c2cc(C(F)(F)F)nc(SCCC(=O)Nc3cccc(OC)c3)n2)cc1,69%
20,c1ccc(CNc2nnnn2-c2ccccc2)cc1,93%
21,CSc1nnc(COc2ccc(Br)cc2)n1Cc1ccccc1,97%
22,COc1ccc(-c2onc(C)c2C)cc1S(=O)(=O)NCCc1ccccc1,90%
